Results on 13 compounds are retold here after PubChem BioAssay (NCATS).

Records with an inconclusive call do not appear. The source made the active and inactive calls. Unless noted, the call rests on the fitted dose curve; in most records, active means well fitted curve in the direction sought with a large enough effect; inconclusive means small, poorly fitted or top-dose-only effect, or another doubt; inactive means no such curve, though single readings can be large; an effect the other way counts as inactive or inconclusive.

A short description of test [1]: Quantitative High-Throughput drug screen in 47 multiple myeloma cell lines against the NCATS MIPE library collection: OPM2_DSMZ cell viability assay (AID 1919872). Further: nearly all actives have a fitted effect of over 30% in size. Further: potency means the concentration at half of the fitted maximal effect. In outline: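 Luminescent ATP measurement with CellTiter-Glo gives viability, scaled between DMSO-only wells (100%) and media-only wells (0%). Cells, 500 per well, faced library compounds for 48 hours at 37C.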

The nature of test [2]: Quantitative High-Throughput drug screen in 47 multiple myeloma cell lines against the NCATS MIPE library collection: KMS11_JCRBsus cell viability assay (AID 1919873). Further: nearly all actives have a fitted effect of over 50% in size. Further: potency means the concentration at half of the fitted maximal effect. In short, it runs like this:
(§1)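 ATP-based CellTiter-Glo luminescence after 48 h drug exposure (37 °C, 5% CO2) of 500 myeloma cells per well. DMSO-only wells set 100% viability, media-only wells 0%; MIPE 4.0 library added by pin tool.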

The nature of test [3]: Quantitative High-Throughput drug screen in 47 multiple myeloma cell lines against the NCATS MIPE library collection: KMS28BM_JCRB cell viability assay (AID 1919874). Further: nearly all actives have a fitted effect of over 35% in size. Further: potency means the concentration at half of the fitted maximal effect. In short, it runs like this:
as §1

Test [4] in a line: qHTS drug screen for cell cycle checkpoint inhibitors in PARPi-resistant BRCA-mutant ovarian cancer cell lines. (AID 1963452; calls by dose curve; further: potency means the concentration at half of the fitted maximal effect). Conditions: PEO1/OlaR viability, CellTiter-Glo luminescence, 96 h; for Z-AUC: stronger effect = lower value. In outline: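 PEO1, PEO4 and PEO1/OlaR ovarian cancer cells, 600 per well, exposed 96 h at 37C to a dilution series. Viability read by CellTiter-Glo luminescence, normalized to DMSO and empty wells; activity summarized as Z-AUC.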
(In general: qHTS replaces the single test concentration by a dilution series.)

Test [5] in a line: qHTS for identification of novel therapeutic agents for treatment of microphthalmiaassociated transcription factor (MiT) renal cell carcinoma (RCC) (AID 1963991). The settings on record: CellTiter-Glo, 48 h, stronger effect = lower value. In short, it runs like this: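 Three TFE3-fusion RCC cell lines (UOK109, UOK124, UOK145), 500 cells/well, were exposed to the 1912-compound MIPE 4.0 library for 48 hours at 37 C. Viability was read by CellTiter-Glo luminescence, normalised to DMSO (100%) and empty wells (0%), with 11-concentration curve fits.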

The target in test [6] is Cytochrome P450 2D6 (Homo sapiens) (UniProt P10635). Description: qHTS for inhibitors of CYP2D6 against the NCATS DSHEA and TCM libraries (AID 1919972). Further: on the % scale 0 is the no-effect control and ±100 the full control effect. In short, it runs like this:
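CYP2D6 enzyme with pro-luciferin substrate in manufacturer buffer (typically 100 mM KPO4), preincubated 15 min RT with substances (most at 19.5 nM upward); NADPH regeneration system (1x) started 30–45 min RT reaction; P450-Glo luminescence read after 30 min; quinidine as intraplate control.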

Test [7] concerns the target Cytochrome P450 2C19 (Homo sapiens) (UniProt P33261). Description: qHTS for inhibitors of CYP2C19 against the NCATS DSHEA and TCM libraries (AID 1919974).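 Further: luminescence from luciferin released by CYP2C19 oxidation of a pro-luciferin substrate; potency means the concentration at half of the fitted maximal effect.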 In outline:
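Concentration-response screening with isoform-matched pro-luciferin substrates. The CYP reaction was initiated by NADPH regenerating solution and ran 30-45 min in darkness at room temperature.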

Test [8] in a line: KB-3-1 P-gp reporter qHTS against the NCATS DSHEA and TCM libraries (AID 1919975). Further: 0% is about no effect. In short, it runs like this:
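CellTiter-Glo luminescence viability readout; KB-3-1 parental cells, 500/well, attached ~4 h, then compound for ~72 h, 37C, 5% CO2. Bortezomib intraplate control.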

Test [9] has as its target Cytochrome P450 1A2 (Homo sapiens) (UniProt P05177). The test is described as follows: qHTS for inhibitors of CYPIA2 against the NCATS DSHEA and TCM libraries (AID 1919976).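 Further: light from luciferin formed by CYP1A2 from a pro-luciferin substrate; on the % scale 0 is the no-effect control and ±100 the full control effect.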 In outline: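 Enzyme and pro-luciferin substrate, or substrate alone as no-enzyme background, are pre-incubated with test samples for 15 min at room temperature. NADPH regeneration system (1x final) initiates a 30-45 min dark reaction; luciferase detection reagent follows before luminescence reading.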

A short description of test [10]: qHTS Counterscreen for compound interference against the NCATS DSHEA and TCM libraries (AID 1919978).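 Further: compounds preincubated with 1 µM D-luciferin or buffer before detection reagent; % of control where 0% means no effect.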 Conditions: firefly luciferase detection reagent interference, luminescence. In outline: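 Luminescence counterscreen for detection-kit interference: compounds at 19.5 nM–39.8 uM final, 15 min RT with 1 uM D-luciferin or buffer only; detection reagent added, 30 min RT, then read.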

Test [11] can be described thus: Dual reporter qHTS for agonist of Pregnane X Receptor (hPXR) against the NCATS DSHEA and TCM libraries: Fluorescence readout (AID 1920058). Further: 0% is about no effect. In short, it runs like this:
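Cells were plated at 2000 per well and allowed to attach for 5 h. Test substances were pinned in and incubated roughly 24 h. CellTiter-Fluor was then added and fluorescence measured after 1 h.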

The target of test [12] is Nuclear receptor subfamily 1 group I member 2 (Homo sapiens) (UniProt O75469). The test is described as follows: Dual reporter qHTS for agonist of Pregnane X Receptor (hPXR) against the NCATS DSHEA and TCM libraries: Luminescence readout (AID 1920059). Further: 0% is about no effect. In short, it runs like this:
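Luminescent PXR reporter read (ONE-Glo) after a CellTiter-Fluor viability read, following 24 h, 37C treatment of HepG2 cells stably carrying hPXR-Luc.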

The target is the same in test [13]. Description: Dual reporter qHTS for antagonist of Pregnane X Receptor (hPXR) against the NCATS DSHEA and TCM libraries: Luminescence Readout (AID 1920060).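 Further: HepG2 cells carrying hPXR luciferase reporter stimulated with rifampicin at 2 µM; 0% is about no effect.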 In outline:
(§2)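 Antagonist mode: rifampicin 2 uM final co-added with compounds to hPXR-LucHepG2 cells for 24 h at 37C. Viability by CellTiter-Fluor, Ex/Em 405/540 nm, 1 h; reporter by ONE-Glo luminescence.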

Test [14] can be described thus: Dual reporter qHTS for antagonist of Pregnane X Receptor (hPXR) against the NCATS DSHEA and TCM libraries: Fluorescence Readout (AID 1920061). Further: 0% is about no effect. In outline:
as §2

Test [15] can be described thus: qHTS profiling for inhibitors of Plasmodium falciparum proliferation (AID 504749). Further: nearly all actives have a fitted effect of over 60% in size. Further: potency means the concentration at half of the fitted maximal effect.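 On activity, negative = inhibition: 0% = DMSO vehicle and full inhibition = artemisinin control.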 Conditions: P. falciparum in erythrocytes, SYBR Green DNA, 72 h. In outline:
(§3)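 SYBR Green fluorescence of parasite DNA, read after lysis and overnight dark incubation, measured growth over 72 h in erythrocyte culture at 0.3% parasitemia and 2.5% hematocrit. Data normalised to DMSO and 0.29 uM artemisinin, with plate-drift correction.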

In test [16] the test system is 3D7. Described as above. The settings on record: P. falciparum in erythrocytes, SYBR Green DNA, 72 h; series mostly up to 28.7 µM. In short, it runs like this: as §3
Test [17] deals with 7G8. The test is described as above. The settings on record: P. falciparum in erythrocytes, SYBR Green DNA, 72 h; series mostly up to 28.7 µM. In outline: as §3
Test [18] relates to AA1029. Described as above. The settings on record: P. falciparum in erythrocytes, SYBR Green DNA, 72 h; series mostly up to 28.7 µM. In outline: as §3
Setting [19] is: measured here: PEO1 parental Z-AUC.
Setting [20] is: TFE3-RCC UOK109 viability, measured here: UOK109 Z-AUC.
Setting [21] is: TFE3-RCC viability, measured here: UOK124 Z-AUC.
Setting [22] is: TFE3-RCC viability, measured here: UOK145 Z-AUC.
The mark [23] stands for this setting: at 28.7 µM (top of the series), parasite line A.
Where [24] appears, read: at 28.7 µM (top of the series), parasite line B.

Sequence of Nuclear receptor subfamily 1 group I member 2 (Homo sapiens) (O75469 whole entry, looked up): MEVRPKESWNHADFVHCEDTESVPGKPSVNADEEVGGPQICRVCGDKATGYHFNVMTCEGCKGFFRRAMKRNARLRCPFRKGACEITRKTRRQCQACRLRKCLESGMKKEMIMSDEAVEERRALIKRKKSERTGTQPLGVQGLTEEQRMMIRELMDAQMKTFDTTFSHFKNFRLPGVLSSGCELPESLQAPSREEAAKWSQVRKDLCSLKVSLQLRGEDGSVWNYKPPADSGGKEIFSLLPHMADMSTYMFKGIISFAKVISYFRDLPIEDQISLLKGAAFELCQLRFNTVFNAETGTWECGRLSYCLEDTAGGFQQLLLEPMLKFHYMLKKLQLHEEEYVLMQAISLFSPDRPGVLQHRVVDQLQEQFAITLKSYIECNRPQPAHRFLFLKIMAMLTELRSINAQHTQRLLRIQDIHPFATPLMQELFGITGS
Sequence of Cytochrome P450 2C19 (Homo sapiens) (P33261 whole entry, looked up, canonical isoform): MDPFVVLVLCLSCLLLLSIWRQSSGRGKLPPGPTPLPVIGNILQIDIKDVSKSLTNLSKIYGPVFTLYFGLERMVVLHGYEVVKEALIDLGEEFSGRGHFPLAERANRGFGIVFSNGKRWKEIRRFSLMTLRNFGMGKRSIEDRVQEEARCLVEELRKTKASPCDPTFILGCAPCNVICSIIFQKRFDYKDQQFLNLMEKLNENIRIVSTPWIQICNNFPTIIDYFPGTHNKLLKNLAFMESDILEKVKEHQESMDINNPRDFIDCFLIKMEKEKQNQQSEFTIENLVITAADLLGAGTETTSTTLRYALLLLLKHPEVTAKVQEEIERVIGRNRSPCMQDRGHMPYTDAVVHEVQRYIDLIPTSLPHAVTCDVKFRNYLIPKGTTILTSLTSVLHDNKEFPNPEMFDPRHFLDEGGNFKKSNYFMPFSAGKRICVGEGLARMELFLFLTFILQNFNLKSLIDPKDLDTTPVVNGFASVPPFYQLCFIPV
Sequence of Cytochrome P450 2D6 (Homo sapiens) (P10635 whole entry, looked up): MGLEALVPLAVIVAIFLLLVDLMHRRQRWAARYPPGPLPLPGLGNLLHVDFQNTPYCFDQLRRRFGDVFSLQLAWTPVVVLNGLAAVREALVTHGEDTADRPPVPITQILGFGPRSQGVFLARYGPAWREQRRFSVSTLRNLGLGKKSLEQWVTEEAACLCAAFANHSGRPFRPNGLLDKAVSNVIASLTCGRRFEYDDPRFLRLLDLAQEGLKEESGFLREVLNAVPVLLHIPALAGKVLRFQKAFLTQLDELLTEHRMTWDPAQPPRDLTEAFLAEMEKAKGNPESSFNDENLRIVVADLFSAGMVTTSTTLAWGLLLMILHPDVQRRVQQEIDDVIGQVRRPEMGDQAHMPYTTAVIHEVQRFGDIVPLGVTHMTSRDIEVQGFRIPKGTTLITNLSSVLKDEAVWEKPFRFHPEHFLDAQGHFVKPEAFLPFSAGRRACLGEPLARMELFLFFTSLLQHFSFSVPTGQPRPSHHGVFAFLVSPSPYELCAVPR
Sequence of Cytochrome P450 1A2 (Homo sapiens) (P05177 whole entry, looked up): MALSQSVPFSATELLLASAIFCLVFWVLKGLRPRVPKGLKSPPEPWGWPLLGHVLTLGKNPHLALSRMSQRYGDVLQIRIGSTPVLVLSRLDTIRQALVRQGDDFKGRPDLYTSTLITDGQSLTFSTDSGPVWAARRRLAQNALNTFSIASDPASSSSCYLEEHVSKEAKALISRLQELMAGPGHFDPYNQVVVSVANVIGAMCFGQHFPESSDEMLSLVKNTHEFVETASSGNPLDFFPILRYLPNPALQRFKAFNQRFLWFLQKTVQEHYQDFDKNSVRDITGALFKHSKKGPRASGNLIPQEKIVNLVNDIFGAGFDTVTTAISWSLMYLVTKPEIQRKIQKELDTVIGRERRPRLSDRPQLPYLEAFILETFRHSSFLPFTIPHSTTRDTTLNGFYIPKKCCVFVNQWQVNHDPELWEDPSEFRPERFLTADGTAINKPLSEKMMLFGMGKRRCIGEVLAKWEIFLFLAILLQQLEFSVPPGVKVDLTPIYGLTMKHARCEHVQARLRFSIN

Regarding `CCN1CCCC1CNC(=O)c1cc(S(N)(=O)=O)ccc1OC` (stereo unspecified), the Potency result in [1] and in test [2] was “inactive” throughout.
In the case of `COc1cc2ncnc(Nc3cccc(Cl)c3)c2cc1OC`, in test [1], the Potency entry was “inactive”. In addition, the Potency in [2] was 18.7 µM (active).
Consider `CCCCc1oc2ccc(NS(C)(=O)=O)cc2c1C(=O)c1ccc(OCCCN(CCCC)CCCC)cc1`, for which the Potency in test [1] was 23.5 µM (active); in test [2], 11.8 µM (active); in [3], 13.2 µM (active). Besides, the Z-AUC was 0.47 (inactive) in test [4], -0.173 in test [4] (setting [19]) and -0.237 in test [4] (measured here: PEO4 Z-AUC).
On to `CC(=O)[C@H]1CC[C@H]2[C@@H]3CC=C4C[C@@H](O)CC[C@]4(C)[C@H]3CC[C@]12C`, for which the Potency entry in test [1], in test [2] and in test [3] was “inactive” each time. In addition, the results for the Z-AUC in [4], in test [4] (setting [19]) and in test [4] (measured here: PEO4 Z-AUC) were 1.05 (inactive), 0.974 and 0.706, respectively. The z-score in [5] (setting [20]) was 0.424; in [5] (setting [21]), 0.52; in test [5] (setting [22]), 0.375.
In the case of `NS(=O)(=O)c1cc2c(cc1Cl)NC(C(Cl)Cl)NS2(=O)=O` (stereo unspecified), the Potency entry in [1], in test [2] and in test [3] was “inactive” each time. Also, the values for the Z-AUC in test [4], in [4] (setting [19]) and in test [4] (measured here: PEO4 Z-AUC) were 0.208 (inactive), 0.729 and 0.959, respectively. For the same compound, the z-score in [5] (setting [20]) stood at 0.286; in [5] (setting [21]), 0.327; in test [5] (setting [22]) it was 0.519.
Take `NNC(=O)c1ccncc1`: the Potency result in test [6] and in test [8] was “inactive” each time. The Potency in test [7] was 12.6 µM (active). Further, the compound was called inactive in [9], in test [11], in test [12], in [13] and in [14]. Besides, the max response in test [10] was 1.88% (inactive).
With `COc1cc([C@@H]2c3cc4c(cc3[C@H](O)[C@H]3COC(=O)[C@H]23)OCO4)cc(OC)c1OC`, the Potency in test [4] is 17.4 nM (active).
Turning to `COC(=O)Nc1nc2ccc(C(=O)c3ccccc3)cc2[nH]1`, the Potency in test [4] is 436 nM (active).
On to `NCCCC(O)(P(=O)(O)O)P(=O)(O)O`, for which the Potency result in test [1], in [16], in [17] and in test [18] was “inactive” throughout. Moreover, the Potency in [3] is 14.8 µM (active). Moreover, the Z-AUC in [4] was 0.983 (inactive); in [4] (setting [19]), 0.814; in [4] (measured here: PEO4 Z-AUC), 0.863. In addition, the z-score in [5] (setting [20]) came to 0.263; in test [5] (setting [21]) it was 0.663; in test [5] (setting [22]) it was 0.216. For the same compound, the activity, negative = inhibition in test [15] (setting [23]) was 5.33% (inactive); in [15] (setting [24]) it was 1.25% (inactive).
For the compound `CNNCc1ccc(C(=O)NC(C)C)cc1`, the Potency in [1] was 8.33 µM (active). Also, the values for the Z-AUC in test [4], in test [4] (setting [19]) and in [4] (measured here: PEO4 Z-AUC) were 1.13 (inactive), 0.747 and 1.05, respectively. In addition, the activity, negative = inhibition in test [15] (setting [23]) was 0.0651% (inactive); in test [15] (setting [24]) it was -2.63% (inactive). The Potency entry in test [16] and in [18] was “inactive” in each case.
On to `CCCCCCNC(=O)n1cc(F)c(=O)[nH]c1=O`, for which the Potency entry in test [1] and in test [3] was “inactive” in each case. The figures for the Z-AUC in test [4], in test [4] (setting [19]) and in test [4] (measured here: PEO4 Z-AUC) were 1.08 (inactive), 0.601 and 0.733, respectively. Besides, the values for the Potency in test [16] and in [17] were 4.47 µM (active) and 5.01 µM (active), respectively.
As to `COc1cnc(NS(=O)(=O)c2ccc(N)cc2)nc1`, the Potency entry in test [1], in test [16], in [17] and in [18] was “inactive” throughout. Besides, the activity, negative = inhibition in test [15] (at 12.8 µM (top of the series), parasite line A) is 3.37% (inactive); in test [15] (at 12.8 µM (top of the series), parasite line B), 2.7% (inactive).
For the compound `CCC(C)(C)c1ccc(CC(C)CN2C[C@@H](C)O[C@@H](C)C2)cc1` (stereo partly specified), the Potency entry in [1] and in test [18] was “inactive” in each case. In addition, the Z-AUC in [4] is 0.498 (inactive); in test [4] (setting [19]) it was 0.321; in test [4] (measured here: PEO4 Z-AUC), 0.288. Further, the activity, negative = inhibition was -5% (inactive) in [15] (setting [23]) and -10.4% (inactive) in test [15] (setting [24]). The Potency in [17] is 10 µM (active).
